About 7,900 targets were measured; listed, in parts, are those with a hit and a random draw of the rest. About 0.6% of all pairs of compound and target were hits.
Columns and labels:
Experiment in all cases: log2 fold change, soluble protein after heating vs DMSO (PISA); higher = thermal stabilisation; K562 cells, 10 uM, 30 min; active = over 0.2 and 3.5 SD of the protein, either way, in both replicates (recomputed)
[1] = compound: CN1CCN(CCOc2cc(OC3CCOCC3)c3c(Nc4c(Cl)ccc5c4OCO5)ncnc3c2)CC1 [saracatinib]
Procedure, shortened: (§1)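 K562 cells at 2×10^6 cells/mL were treated with 10 μM compound for 30 min. Aliquots were heated for 3 min across 48°C-58°C, pooled, and extracted in PBS with 0.5% NP-40 at 4°C; soluble protein was the supernatant after 21,000xg for 90 min. Soluble protein was quantified by TMTpro 16plex LC-MS/MS with channel sums equalised, and reported as log2 fold change in thermal stability against DMSO controls, with values from duplicates.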

[2] = compound: CN1CCN(c2nc(C3=C(c4c[nH]c5ccccc45)C(=O)NC3=O)c3ccccc3n2)CC1 [sotrastaurin]
Procedure, shortened: as §1

[3] = compound: CN1CC[C@H](c2c(O)cc(O)c3c(=O)cc(-c4ccccc4Cl)oc23)[C@H](O)C1 [alvocidib]
Procedure, shortened: as §1

[4] = compound: CN1CCc2c(c3ccccc3n2Cc2ccc(C(=O)NO)cc2)C1 [Tubastatin A]
Procedure, shortened: as §1

[5] = compound: CNC(=O)C1=CC=CC=C1NC2=NC(=NC=C2Cl)NC3=C(C=C(C=C3)N4CCOCC4)OC
Procedure, shortened: as §1

[6] = compound: CNC(=O)c1ccc(Nc2ncc(C(F)(F)F)c(NCc3nccnc3N(C)S(C)(=O)=O)n2)cc1 [defactinib]
Procedure, shortened: as §1

[7] = compound: CNc1nc(-c2ccc3c(N)n[nH]c3c2)cc(N2C[C@@H](C(=O)NC3CCCCC3)CC[C@H]2C)n1
Procedure, shortened: as §1

[8] = compound: COC(=O)[C@H](CCSC)NC(=O)C1=C(C=C(C=C1)NC[C@H](CS)N)C2=CC=CC=C2
Procedure, shortened: as §1

[9] = compound: CNCc1ccc(-c2[nH]c3cc(F)cc4c3c2CCNC4=O)cc1 [rucaparib]
Procedure, shortened: as §1

[10] = compound: COC(=O)N[C@@H](C)CNc1nccc(-c2cn(C(C)C)nc2-c2cc(Cl)cc(NS(C)(=O)=O)c2F)n1 [encorafenib]
Procedure, shortened: as §1

Measured: log2 fold change

POLR3D (UniProt P05423)
Chain of UniProt P05423 (P05423 whole entry, looked up): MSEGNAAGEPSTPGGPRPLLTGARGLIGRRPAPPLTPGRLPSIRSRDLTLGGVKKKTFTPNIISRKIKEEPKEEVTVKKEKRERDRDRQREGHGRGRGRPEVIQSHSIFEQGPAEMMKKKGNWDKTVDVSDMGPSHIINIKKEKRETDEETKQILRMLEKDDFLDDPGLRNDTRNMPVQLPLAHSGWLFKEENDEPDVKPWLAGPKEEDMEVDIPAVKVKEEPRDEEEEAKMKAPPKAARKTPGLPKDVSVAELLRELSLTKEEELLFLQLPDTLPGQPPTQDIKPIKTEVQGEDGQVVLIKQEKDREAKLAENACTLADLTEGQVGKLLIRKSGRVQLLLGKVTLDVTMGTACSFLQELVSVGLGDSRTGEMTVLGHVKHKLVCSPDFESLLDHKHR
inactive: [1] 0.264 | [2] -0.029 | [3] 0.024 | [4] 1.53 | [5] -0.074 | [6] -0.027 | [7] 0.425 | [8] -0.08

PBK (UniProt Q96KB5)
Chain of UniProt Q96KB5 (Q96KB5 whole entry, looked up): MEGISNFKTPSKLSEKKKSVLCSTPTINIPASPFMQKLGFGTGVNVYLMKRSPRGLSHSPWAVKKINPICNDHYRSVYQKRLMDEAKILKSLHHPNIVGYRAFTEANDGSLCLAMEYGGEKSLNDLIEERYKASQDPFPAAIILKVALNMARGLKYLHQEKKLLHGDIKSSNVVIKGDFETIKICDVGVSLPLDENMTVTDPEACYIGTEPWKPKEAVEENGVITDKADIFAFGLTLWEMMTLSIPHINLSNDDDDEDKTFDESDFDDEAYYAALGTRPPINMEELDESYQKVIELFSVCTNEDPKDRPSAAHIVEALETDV
inactive: [1] 0.01 | [2] -0.205 | [3] -0.02 | [4] 0.089 | [5] 0.093 | [6] -0.15 | [9] 0.187 | [7] 0.005 | [10] 0.198 | [8] -0.111

PRKD2 isoform 3 (UniProt Q9BZL6)
Chain of UniProt Q9BZL6 (Q9BZL6 whole entry, looked up): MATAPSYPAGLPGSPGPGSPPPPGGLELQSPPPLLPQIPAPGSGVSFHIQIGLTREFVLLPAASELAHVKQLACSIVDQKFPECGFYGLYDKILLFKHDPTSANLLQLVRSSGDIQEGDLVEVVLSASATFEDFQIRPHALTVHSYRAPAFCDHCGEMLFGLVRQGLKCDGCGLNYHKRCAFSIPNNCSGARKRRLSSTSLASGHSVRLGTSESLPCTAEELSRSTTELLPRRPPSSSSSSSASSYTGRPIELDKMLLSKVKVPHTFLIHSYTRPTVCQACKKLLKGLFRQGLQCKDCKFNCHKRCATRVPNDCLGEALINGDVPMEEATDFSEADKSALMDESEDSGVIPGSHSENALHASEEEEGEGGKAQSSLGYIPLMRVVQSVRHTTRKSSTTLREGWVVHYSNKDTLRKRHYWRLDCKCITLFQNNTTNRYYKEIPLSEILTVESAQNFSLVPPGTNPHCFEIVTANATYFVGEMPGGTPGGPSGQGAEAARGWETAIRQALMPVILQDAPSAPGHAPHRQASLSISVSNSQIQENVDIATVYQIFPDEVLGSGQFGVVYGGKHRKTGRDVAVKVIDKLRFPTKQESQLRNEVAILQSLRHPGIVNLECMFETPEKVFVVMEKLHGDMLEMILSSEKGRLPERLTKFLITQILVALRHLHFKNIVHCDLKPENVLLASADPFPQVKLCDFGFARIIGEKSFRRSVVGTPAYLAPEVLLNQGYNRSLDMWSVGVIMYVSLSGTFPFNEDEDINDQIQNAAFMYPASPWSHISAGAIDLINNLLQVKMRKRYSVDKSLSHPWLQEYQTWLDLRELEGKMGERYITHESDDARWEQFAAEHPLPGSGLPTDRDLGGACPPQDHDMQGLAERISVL
inactive: [1] -0.031 | [2] -0.273 | [3] 0.034 | [4] 0 | [5] -0.242 | [6] -0.004 | [7] -0.075 | [8] -0.024

PRMT7 (UniProt Q9NVM4)
Chain of UniProt Q9NVM4 (Q9NVM4 whole entry, looked up): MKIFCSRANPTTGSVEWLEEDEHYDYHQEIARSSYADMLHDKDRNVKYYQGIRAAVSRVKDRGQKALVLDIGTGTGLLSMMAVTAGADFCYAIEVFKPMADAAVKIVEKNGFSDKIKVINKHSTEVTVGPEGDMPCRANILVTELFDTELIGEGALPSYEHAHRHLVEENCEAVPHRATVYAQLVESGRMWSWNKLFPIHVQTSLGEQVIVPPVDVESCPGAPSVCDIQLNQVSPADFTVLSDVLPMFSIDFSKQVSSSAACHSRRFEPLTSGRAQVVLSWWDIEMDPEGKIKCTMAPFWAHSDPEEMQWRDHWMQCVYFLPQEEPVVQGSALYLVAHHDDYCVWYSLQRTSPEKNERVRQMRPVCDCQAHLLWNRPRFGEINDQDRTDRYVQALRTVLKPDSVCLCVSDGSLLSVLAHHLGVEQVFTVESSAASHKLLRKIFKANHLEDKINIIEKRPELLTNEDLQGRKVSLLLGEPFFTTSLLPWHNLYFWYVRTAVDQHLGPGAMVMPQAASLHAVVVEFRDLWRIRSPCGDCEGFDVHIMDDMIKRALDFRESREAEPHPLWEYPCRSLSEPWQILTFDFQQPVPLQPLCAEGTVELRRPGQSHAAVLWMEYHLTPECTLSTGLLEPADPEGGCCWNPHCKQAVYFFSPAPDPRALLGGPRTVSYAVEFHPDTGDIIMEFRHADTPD
inactive: [1] -0.02 | [2] -0.124 | [3] -0.219 | [4] 0.088 | [5] 0.004 | [6] -0.086 | [9] 0.008 | [7] 0.031 | [10] 0.112 | [8] -0.04

PRPF31 (UniProt Q8WWY3)
Chain of UniProt Q8WWY3 (Q8WWY3 whole entry, looked up): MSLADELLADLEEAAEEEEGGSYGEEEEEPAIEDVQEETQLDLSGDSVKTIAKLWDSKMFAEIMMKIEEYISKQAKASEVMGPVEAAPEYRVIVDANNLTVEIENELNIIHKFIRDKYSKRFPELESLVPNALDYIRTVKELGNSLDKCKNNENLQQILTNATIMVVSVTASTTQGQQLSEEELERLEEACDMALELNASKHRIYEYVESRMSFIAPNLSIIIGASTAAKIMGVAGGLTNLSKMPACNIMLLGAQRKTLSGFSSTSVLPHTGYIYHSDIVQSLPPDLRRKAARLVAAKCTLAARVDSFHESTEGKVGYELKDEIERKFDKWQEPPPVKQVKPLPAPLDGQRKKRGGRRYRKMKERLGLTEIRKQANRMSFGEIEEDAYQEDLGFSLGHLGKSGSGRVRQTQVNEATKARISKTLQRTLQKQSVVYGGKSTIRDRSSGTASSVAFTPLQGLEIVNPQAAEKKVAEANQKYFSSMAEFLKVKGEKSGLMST
inactive: [1] -0.093 | [2] -0.15 | [3] -0.193 | [4] 0.144 | [5] -0.033 | [9] -0.068 | [7] 0.033 | [10] 0.011 | [8] -0.037
active: [6] -0.456

PPM1G (UniProt O15355)
inactive: [1] -0.086 | [2] -0.213 | [3] -0.165 | [4] 0.187 | [5] 0.108 | [6] -0.226 | [9] -0.088 | [7] -0.038 | [10] 0.085 | [8] -0.104

PPOX (UniProt P50336)
Chain of UniProt P50336 (P50336 whole entry, looked up): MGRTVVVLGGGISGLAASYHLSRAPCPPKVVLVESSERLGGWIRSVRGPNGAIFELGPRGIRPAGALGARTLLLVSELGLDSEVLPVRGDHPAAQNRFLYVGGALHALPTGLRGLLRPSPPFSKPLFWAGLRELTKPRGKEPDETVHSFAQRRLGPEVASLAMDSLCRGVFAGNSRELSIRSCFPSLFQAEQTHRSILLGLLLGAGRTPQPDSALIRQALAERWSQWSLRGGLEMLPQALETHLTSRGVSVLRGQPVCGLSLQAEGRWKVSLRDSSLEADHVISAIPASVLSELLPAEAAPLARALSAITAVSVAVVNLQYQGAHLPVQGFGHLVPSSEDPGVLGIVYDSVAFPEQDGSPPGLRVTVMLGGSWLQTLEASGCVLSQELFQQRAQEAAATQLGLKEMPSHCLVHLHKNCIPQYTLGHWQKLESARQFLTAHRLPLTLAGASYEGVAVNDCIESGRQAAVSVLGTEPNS
inactive: [1] -0.087 | [2] 0.02 | [3] -0.049 | [4] -0.045 | [6] -0.07 | [9] -0.059 | [7] 0.274 | [10] -0.018 | [8] -0.01
active: [5] 0.534

POLR2B (UniProt P30876)
active: [3] 0.254
inactive: [1] -0.071 | [2] -0.032 | [4] -0.01 | [5] -0.016 | [6] 0.173 | [9] 0.174 | [7] -0.012 | [10] 0.056 | [8] -0.044

PECAM1 (UniProt P16284)
inactive: [1] 0.062 | [2] 0.062 | [3] 0.005 | [4] 0.096 | [5] -0.076 | [6] 0 | [9] 0 | [7] 0.003 | [10] -0.092 | [8] -0.007

PMVK (UniProt Q15126)
Chain of UniProt Q15126 (Q15126 whole entry, looked up): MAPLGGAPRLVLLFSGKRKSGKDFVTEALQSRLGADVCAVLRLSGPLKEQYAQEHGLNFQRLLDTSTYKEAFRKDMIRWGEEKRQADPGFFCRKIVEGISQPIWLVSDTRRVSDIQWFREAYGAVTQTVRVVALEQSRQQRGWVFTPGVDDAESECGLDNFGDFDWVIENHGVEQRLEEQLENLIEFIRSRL
inactive: [1] -0.021 | [2] -0.003 | [3] -0.032 | [4] 0.229 | [5] -0.051 | [6] 0.02 | [7] -0.039 | [8] -0.368

PNPLA2 (UniProt Q96AD5)
Chain of UniProt Q96AD5 (Q96AD5 whole entry, looked up): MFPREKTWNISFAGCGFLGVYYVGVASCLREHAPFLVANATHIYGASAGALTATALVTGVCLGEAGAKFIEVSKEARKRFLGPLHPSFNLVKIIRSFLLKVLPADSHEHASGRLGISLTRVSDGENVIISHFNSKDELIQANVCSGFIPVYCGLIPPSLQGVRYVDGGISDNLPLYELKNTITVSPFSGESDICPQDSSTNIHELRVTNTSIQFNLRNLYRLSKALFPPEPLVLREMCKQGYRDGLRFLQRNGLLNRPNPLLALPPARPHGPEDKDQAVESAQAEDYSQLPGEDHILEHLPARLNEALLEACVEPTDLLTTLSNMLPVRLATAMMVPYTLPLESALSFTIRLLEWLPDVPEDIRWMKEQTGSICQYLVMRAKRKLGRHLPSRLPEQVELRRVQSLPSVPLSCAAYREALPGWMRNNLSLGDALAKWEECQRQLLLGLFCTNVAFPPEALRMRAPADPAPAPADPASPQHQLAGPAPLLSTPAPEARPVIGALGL
inactive: [1] 0.015 | [2] -0.028 | [3] -0.058 | [4] -0.034 | [5] -0.039 | [6] 0 | [9] -0.06 | [7] 0.154 | [10] -0.012 | [8] -0.056

PTK2B (UniProt Q14289)
Chain of UniProt Q14289 (Q14289 whole entry, looked up): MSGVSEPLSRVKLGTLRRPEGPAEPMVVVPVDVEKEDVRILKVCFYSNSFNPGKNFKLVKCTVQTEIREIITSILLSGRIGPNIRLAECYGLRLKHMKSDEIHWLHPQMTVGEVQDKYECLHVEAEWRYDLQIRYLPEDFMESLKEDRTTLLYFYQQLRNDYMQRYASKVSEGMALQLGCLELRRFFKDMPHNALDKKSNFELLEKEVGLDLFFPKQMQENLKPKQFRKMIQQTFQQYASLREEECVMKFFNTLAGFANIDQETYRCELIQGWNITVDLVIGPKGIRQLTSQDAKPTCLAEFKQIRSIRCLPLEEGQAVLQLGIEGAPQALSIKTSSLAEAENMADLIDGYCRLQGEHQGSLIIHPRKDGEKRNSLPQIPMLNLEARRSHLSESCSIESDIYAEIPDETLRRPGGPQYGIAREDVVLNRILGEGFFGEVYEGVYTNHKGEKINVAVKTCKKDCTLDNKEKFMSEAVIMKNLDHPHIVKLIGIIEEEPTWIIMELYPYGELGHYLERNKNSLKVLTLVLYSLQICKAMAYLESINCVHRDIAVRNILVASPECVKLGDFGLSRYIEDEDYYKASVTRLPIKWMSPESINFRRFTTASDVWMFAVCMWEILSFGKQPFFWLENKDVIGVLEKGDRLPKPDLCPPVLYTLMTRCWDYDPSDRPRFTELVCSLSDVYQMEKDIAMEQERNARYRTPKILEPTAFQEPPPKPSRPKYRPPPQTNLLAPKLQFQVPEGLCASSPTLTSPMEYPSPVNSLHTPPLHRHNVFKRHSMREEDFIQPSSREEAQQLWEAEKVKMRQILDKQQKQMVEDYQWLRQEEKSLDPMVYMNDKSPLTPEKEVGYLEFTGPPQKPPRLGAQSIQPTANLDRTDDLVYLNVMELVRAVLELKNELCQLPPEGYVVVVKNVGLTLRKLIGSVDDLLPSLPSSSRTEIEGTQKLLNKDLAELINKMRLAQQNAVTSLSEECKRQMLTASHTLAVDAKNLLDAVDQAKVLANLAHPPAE
inactive: [1] 0.163 | [2] -0.104 | [4] 0.078 | [5] 0.309 | [6] 0.36 | [7] -0.034 | [8] -0.155

Source: the supplement of paper PMC10849652
